p97 inhibitor – inhibitors of human p97 ATPase. P55072. recombinant p97 ATPase, Kinase-Glo ATP luminescence, 3 h. inhibition, % at 8 µM. 220,000 tested, 0.42% active. AID 1481; in the data active = inhibition above about 15%
LYPLA2 inh – counter-screen for PME1 inhibitors: inhibitors of human LYPLA2. recombinant LYPLA2, FP-Rh probe fluorescence polarization. inhibition, % at 5.9 µM. 320,000 tested, 0.38% active. AID 2177;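 active = inhibition above the screen-wide mean plus 3 SD, limit set per campaign, cut at about 26% in these data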
PREPL inh – human PREPL enzyme inhibition; recombinant PREPL, fluorescence polarization activity-based probe; Q4J6C6; 320,000 tested, 0.68% active; inhibition, % at 5.96 µM; in the data active = inhibition above about 43%
LYPLA1 counter – blocks human lysophospholipase 1, a PME1 counter-screen. inhibition, % at 5.9 µM. recombinant LYPLA1, FP-Rh probe fluorescence polarization. 320,000 tested, 0.16% active. AID 2174;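 active = inhibition above the mean of all tested compounds plus 3 SD, set per campaign, cut at about 14% in these data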;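 note: inhibitors block serine hydrolase probe labeling of LYPLA1 so polarization falls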
Rin1-Abl PPI inh – inhibitors of human Rin1-Abl protein interaction; TR-FRET Rin1/Abl binding, biochemical; 360,000 tested, 0.4% active; P00519+Q13671; inhibition, % at 7.35 µM; in the data active = inhibition above about 5%, passing the limit was not always enough
Target sequence (P00519 whole entry, looked up): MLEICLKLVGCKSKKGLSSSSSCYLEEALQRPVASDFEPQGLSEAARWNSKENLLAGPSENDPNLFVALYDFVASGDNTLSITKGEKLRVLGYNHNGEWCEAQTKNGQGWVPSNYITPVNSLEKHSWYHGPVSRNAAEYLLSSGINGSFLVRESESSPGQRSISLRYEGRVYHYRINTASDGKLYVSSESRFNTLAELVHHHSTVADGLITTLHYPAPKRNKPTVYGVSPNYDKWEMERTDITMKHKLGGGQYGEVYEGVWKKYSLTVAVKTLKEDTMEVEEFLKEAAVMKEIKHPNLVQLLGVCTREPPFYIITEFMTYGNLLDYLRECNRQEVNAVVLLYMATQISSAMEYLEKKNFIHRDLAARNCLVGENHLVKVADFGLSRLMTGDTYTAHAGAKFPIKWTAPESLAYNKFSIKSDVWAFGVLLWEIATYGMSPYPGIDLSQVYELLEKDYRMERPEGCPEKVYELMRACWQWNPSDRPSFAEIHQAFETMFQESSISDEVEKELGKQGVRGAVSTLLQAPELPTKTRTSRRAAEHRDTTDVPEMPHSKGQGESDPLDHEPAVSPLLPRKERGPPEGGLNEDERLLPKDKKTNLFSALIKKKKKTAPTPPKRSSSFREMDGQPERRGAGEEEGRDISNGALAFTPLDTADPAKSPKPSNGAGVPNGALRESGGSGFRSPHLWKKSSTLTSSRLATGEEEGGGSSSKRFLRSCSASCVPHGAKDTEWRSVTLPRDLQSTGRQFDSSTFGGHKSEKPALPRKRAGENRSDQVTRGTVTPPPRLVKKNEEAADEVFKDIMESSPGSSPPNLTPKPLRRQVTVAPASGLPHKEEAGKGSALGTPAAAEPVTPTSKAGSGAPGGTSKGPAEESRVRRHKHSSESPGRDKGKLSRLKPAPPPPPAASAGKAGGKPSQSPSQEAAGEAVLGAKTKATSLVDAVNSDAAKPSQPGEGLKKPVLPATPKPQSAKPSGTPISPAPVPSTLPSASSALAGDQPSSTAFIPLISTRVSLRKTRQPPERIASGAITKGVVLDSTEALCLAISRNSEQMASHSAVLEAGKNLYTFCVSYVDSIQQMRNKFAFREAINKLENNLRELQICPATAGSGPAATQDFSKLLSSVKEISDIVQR
Target sequence (Q13671 whole entry, looked up): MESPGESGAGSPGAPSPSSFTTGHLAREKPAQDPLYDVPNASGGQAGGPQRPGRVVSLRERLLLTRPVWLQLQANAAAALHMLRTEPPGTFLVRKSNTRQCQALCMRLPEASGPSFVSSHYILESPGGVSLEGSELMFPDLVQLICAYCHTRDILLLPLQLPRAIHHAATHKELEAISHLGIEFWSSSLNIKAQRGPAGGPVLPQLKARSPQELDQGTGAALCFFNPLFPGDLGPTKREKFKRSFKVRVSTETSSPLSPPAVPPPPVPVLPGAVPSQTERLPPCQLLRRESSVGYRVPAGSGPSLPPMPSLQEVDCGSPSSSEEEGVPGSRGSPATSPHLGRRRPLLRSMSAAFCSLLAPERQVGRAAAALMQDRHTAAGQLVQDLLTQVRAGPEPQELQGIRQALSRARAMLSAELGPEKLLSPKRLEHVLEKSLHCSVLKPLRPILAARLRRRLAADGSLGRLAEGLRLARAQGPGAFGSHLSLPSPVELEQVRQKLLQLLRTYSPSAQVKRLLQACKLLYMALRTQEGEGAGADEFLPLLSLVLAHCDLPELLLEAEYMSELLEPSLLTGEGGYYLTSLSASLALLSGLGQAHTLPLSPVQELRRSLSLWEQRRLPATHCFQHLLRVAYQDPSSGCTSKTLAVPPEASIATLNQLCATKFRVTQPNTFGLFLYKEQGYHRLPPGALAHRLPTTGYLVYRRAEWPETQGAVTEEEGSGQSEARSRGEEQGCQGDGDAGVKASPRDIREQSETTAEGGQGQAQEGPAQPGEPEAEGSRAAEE
Hck Nef HTS – human Hck-Nef kinase inhibition | 220,000 tested, 0.68% active | P08631 | Recombinant Hck-YEEI plus Nef, Z-Lyte FRET kinase assay | inhibition, % at 20 µM;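 active = Hck-Nef kinase inhibition above about 50%, limit read from the data; inactive = inhibition below that limit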
Of the large screens only hits and unclear results are named; the others gave an inactive call. This is a sample that favours compounds with a hit; in the whole collection about 1.7% have one here.

CCN(CC)c1ccc(NC(=O)c2ccc3c(c2)OCO3)cc1	none (no result: p97 inhibitor, Hck Nef HTS)
[N-]=[N+]=NC1CC(CO)OC1n1ccc(=O)[nH]c1=O (stereo not given)	none (no result: p97 inhibitor, Hck Nef HTS)
Cc1ccc(C)c(-n2c(=O)c(C#N)cc3c(=O)n4ccccc4nc32)c1	Hck Nef HTS active
N#C/C(=C\c1ccccc1Br)C(=O)NC1CC1	none (no result: p97 inhibitor, Hck Nef HTS)
CCOc1ccc(NC(=O)CN2C(=O)/C(=C3\SC(=S)N(C4CCS(=O)(=O)C4)C3=O)c3ccccc32)cc1 (stereo not given)	Hck Nef HTS 74 (no result: LYPLA2 inh, PREPL inh, LYPLA1 counter)
COc1ccc(-c2csc(Cc3nnc(N4CCOCC4)n3-c3ccccc3)n2)cc1	PREPL inh 51
CCOC(=O)C1CCCN(S(=O)(=O)c2ccc3c(c2)CC(C)N3C(=O)C2CC2)C1 (stereo not given)	none (no result: p97 inhibitor, Hck Nef HTS)
CCc1cc(=O)oc2c(CN3CCCC3)c(O)c(Cl)cc12	Hck Nef HTS 102.3
Cc1cccc(C(=O)NC2=NCCS2)c1	Hck Nef HTS 76
Cc1cc(-n2c(=O)c(C#N)cc3c(=O)n4cccc(C)c4nc32)no1	Hck Nef HTS 190.0
CCc1cc(=O)oc2c(C)c(OCC(=O)NC3CC(C)(C)NC(C)(C)C3)ccc12	none (no result: p97 inhibitor, Hck Nef HTS)
CC1(C(=O)NCC2CC2)CCN1C(=O)C1(c2ccc(Cl)cc2)CC1 (stereo not given)	none (no result: p97 inhibitor, LYPLA2 inh, PREPL inh, LYPLA1 counter, Hck Nef HTS)
COc1ccccc1-c1nnc(SC/C(O)=C(\C#N)c2nc3ccccc3[nH]2)n1C1CCCCC1	none
CCc1c(C)c2cc(Cl)c(O)c(CN3CCCCC3)c2oc1=O	Hck Nef HTS 118.3
Cc1cccn2c(=O)c3cc(C#N)c(=O)n(CC4CCCO4)c3nc12 (stereo not given)	Hck Nef HTS active (no result: LYPLA2 inh, PREPL inh, LYPLA1 counter, Rin1-Abl PPI inh)
Cc1cc(OCc2cc(C(=O)N3CCN(CC4CC4)CC3)no2)cc(C)c1Cl	none (no result: p97 inhibitor, Hck Nef HTS)
O=C1/C(=C\c2ccco2)SC(=S)N1c1ccc(O)cc1	Hck Nef HTS 72
Cc1nnc(N2CCCC(C(=O)NCc3ccc(OC(C)C)cc3)C2)c2nn(-c3ccccc3)c(C)c12 (stereo not given)	Rin1-Abl PPI inh 32 (no result: p97 inhibitor, Hck Nef HTS)
O=C(c1ccco1)N1CCN(c2ccc(Cl)cc2)CC1	none
CCOc1ccc(S(=O)(=O)N2CCC(C(=O)NCCc3ccccc3)CC2)cc1	none (no result: p97 inhibitor, Hck Nef HTS)
CC(=O)Nc1ccc(S(=O)(=O)C(C#N)c2nc3ccccc3nc2NCCCO)cc1 (stereo not given)	Hck Nef HTS 165.0
CCOC(=O)C1(CCOc2ccccc2)CCN(Cc2cccc(OC)c2)CC1	none (no result: p97 inhibitor, Hck Nef HTS)
COCCN1C(=O)/C(=C2/C(=O)N(CC(=O)Nc3ccccc3Cl)c3ccccc32)SC1=S	none (no result: p97 inhibitor, Hck Nef HTS)
CCOc1ccc(C(=O)NCC(=O)OCC(=O)N(C)CC(=O)Nc2ccccc2CC)cc1OCC	none (no result: p97 inhibitor, LYPLA2 inh, PREPL inh, LYPLA1 counter, Hck Nef HTS)
CC(C)c1[nH]nc2c1C(c1ccc(OC(=O)c3ccco3)cc1)C(C#N)=C(N)O2 (stereo not given)	PREPL inh 60
Cc1cccc(NC(=O)COc2ccc(/C=C\c3[nH]c(=O)[nH]c(=O)c3[N+](=O)[O-])cc2)c1	Hck Nef HTS 62
COc1cc(C2NC(=O)NC(C)=C2C(=O)OC(C)C)ccc1OC(=O)c1ccco1 (stereo not given)	PREPL inh 79
CC1CCCCC12NC(=O)N(CC(=O)Nc1ccc(N3CCCCC3)cc1)C2=O (stereo not given)	none (no result: p97 inhibitor, LYPLA2 inh, PREPL inh, LYPLA1 counter, Hck Nef HTS)
COc1cc(/C=N/NC(=O)c2ccncc2)ccc1OC(=O)c1cccc(F)c1	none (no result: p97 inhibitor, Hck Nef HTS)
Cc1nn(C(C)C)c(C)c1CN1CCC(C(=O)Nc2cccc(-c3cccc(F)c3)c2)CC1	none (no result: p97 inhibitor, Hck Nef HTS)
CN(C)c1ccc(CCc2ccc(N)cc2)cc1	none (no result: p97 inhibitor, Hck Nef HTS)
CCc1ccccc1OCC(=O)N1CCN(c2ncccn2)CC1	none (no result: p97 inhibitor, LYPLA2 inh, PREPL inh, LYPLA1 counter, Hck Nef HTS)
COC(=O)COc1ccc(C(=O)Cn2c(NCCCO)nc3ccccc32)cc1	none (no result: p97 inhibitor, Hck Nef HTS)
CCc1cc(=O)oc2c(CN3CCN(C)CC3)c(O)c(Cl)cc12	Hck Nef HTS 163.1
CC(=O)Nc1ccc(S(=O)(=O)C(C#N)c2nc3ccccc3nc2NCCO)cc1 (stereo not given)	Hck Nef HTS 148.4
O=C(COc1ccc2ccccc2c1)Nc1cccc2c1C(=O)NC2=O	Hck Nef HTS 60 (no result: Rin1-Abl PPI inh)
CCN(CC)c1ccc2c(-c3ccc(S(=O)(=O)O)cc3S(=O)(=O)[O-])c3ccc(=[N+](CC)CC)cc-3oc2c1	PREPL inh active (no result: p97 inhibitor, Hck Nef HTS)
Cc1oc(-c2ccc(Cl)cc2)nc1CN1CCC(C(=O)NCCCN2CCCC(C)C2)CC1 (stereo not given)	none (no result: p97 inhibitor, Hck Nef HTS)
CCCCN(C(=O)CN1CC(C)OC(C)C1)c1c(N)n(CC(C)C)c(=O)[nH]c1=O (stereo not given)	none
COCc1[nH]nc2c1C(c1ccc(OC)cc1)C(C#N)=C(N)O2 (stereo not given)	none
NC(=O)c1cc2ccc(O)cc2oc1=NCc1ccccc1	Hck Nef HTS 103.6
Cc1cccc(NC(=O)c2cc3c(=O)n4ccccc4nc3n(CC(C)C)c2=N)c1	none
COc1ccc([C@H]2C[C@@H](n3cc(COC(=O)c4ccccc4)nn3)[C@H](O)CN2C(=O)C2CCCCC2)cc1	none (no result: p97 inhibitor, LYPLA2 inh, PREPL inh, LYPLA1 counter, Hck Nef HTS)
CCOc1cc(/C=C(\C#N)c2[nH]nc(N)c2C#N)ccc1O	PREPL inh 52
O=C(c1ccc(S(=O)(=O)Cc2ccccc2F)c([N+](=O)[O-])c1)N1CCCCCC1	none
C(=Nc1cccc2c(N=Cc3ccco3)cccc12)c1ccco1	PREPL inh 55
Cc1noc(C)c1S(=O)(=O)N(CC(=O)NCCc1ccccc1)c1ccc(C(C)C)cc1	none (no result: p97 inhibitor, Hck Nef HTS)
COc1cc(C2C(C#N)=C(N)Oc3n[nH]c(C)c32)ccc1OC(=O)c1ccccc1 (stereo not given)	PREPL inh 61
CCOc1ccc(C2C(C#N)=C(N)N(N(C)C)C3=C2C(=O)CC(C)(C)C3)cc1 (stereo not given)	none (no result: p97 inhibitor, Hck Nef HTS)
COc1ccc(CN2CCNC(=O)C2CC(=O)N2CCCN(C(C)=O)CC2)cc1OC (stereo not given)	none (no result: p97 inhibitor, Hck Nef HTS)
Cc1cc(C)cc(-n2nnnc2-c2cn(C)nc2C(F)(F)F)c1	Rin1-Abl PPI inh 7.5
CCCNC(=O)CN1C(=O)NC(c2ccccc2)(c2ccccc2)C1=O	none (no result: p97 inhibitor, Hck Nef HTS)
CN(CC(=O)Nc1c(Cl)cccc1Cl)C(=O)Cc1ccc(S(=O)(=O)N2CCOCC2)s1	none (no result: p97 inhibitor, Hck Nef HTS)
Cc1cccc(-n2c(=O)c(C#N)cc3c(=O)n4ccccc4nc32)c1	Hck Nef HTS 199.1
CC(C)=C1C(=O)NN(c2ccc(F)c(Cl)c2)C1=O	p97 inhibitor 20
CCOc1ccc(CNc2ccc(N3CCCC3)cc2)cc1	PREPL inh 44
COc1ccc(OC)c(NC(=O)c2cc3c(=O)n4ccccc4nc3n2C)c1	none
Cc1nc(N2CCN(c3ccccc3O)CC2)c2c(-c3ccccc3)csc2n1	none (no result: p97 inhibitor, Hck Nef HTS)
COc1ccc(-c2coc3c(C(=O)NCC4CCOCC4)cccc23)c(C)c1	none (no result: p97 inhibitor, LYPLA2 inh, PREPL inh, LYPLA1 counter, Hck Nef HTS)
O=c1cc(CN2CCN(C/C=C/c3ccccc3)CC2)c2cc(O)c(-c3ccccc3)cc2o1	none
COc1ccc(Cc2nc3c([nH]2)c(=O)n(C)c(=O)n3C)cc1OC	none (no result: p97 inhibitor, LYPLA2 inh, PREPL inh, LYPLA1 counter, Hck Nef HTS)
Cc1cc(/C=C2\SC(=S)NC2=O)c(C)n1-c1ccccc1	Hck Nef HTS 53

Screening data deposited in PubChem BioAssay by several laboratories.
